This is a sample that favours compounds with a hit; in the whole collection about 1.9% have one here.
Hsp70 act = switches on Hsp70 transcription; HeLa Hsp70 promoter luciferase reporter, luminescence; scaled: vehicle 0, proteasome-inhibitor control 100%; activation, % at 10 µM; hit rate 0.04% among 200,000; AID 1203;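 active means activation above the mean across all tested compounds plus 3 SD, cutoff set per campaign, cut at about 5.5% in these data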;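 further: 100% = MG132 at 30 µM as the positive control and 0% = DMSO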
HSF-1 act = increases HSF-1 driven luciferase reporter signal | NIH3T3-HGL HSF-1 luciferase reporter, MG132, 8 h; 100% = twice DMSO control signal | activation, % at 9 µM | hit rate 1.7% among 300,000;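 active means mean replicate activation of at least 50% with a set share of replicates each reaching 50%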;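 further: 0% = median of the neutral control wells and 100% = twice that signal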
TNF death inh = TNF-alpha cell death inhibition in Jurkat FADD-/- cells | hit rate 0.068% among 220,000 | Jurkat FADD-/- TNF necroptosis rescue, ATP luminescence, 24 h; 0 = TNF only, 100 = no-TNF cells | activation (protection from cell death), % at 10 µM | AID 463075;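 active means activation, meaning protection from cell death, of at least 50% relative to plate controls; inactive means activation below 50%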;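 further: necroptosis triggered by 40 ng/mL TNF-alpha added together with compound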
L929 necroptosis = blocks zVAD induced death of L929 cells. hit rate 0.38% among 220,000. viability rescue, % at 10 µM. L929 zVAD necroptosis rescue, ATP luminescence, 24 h; with zVAD 60 µM. AID 1377;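 active means activation, scaled between plate controls, above about 75%, limit read from the data; inactive means activation under that limit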;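 further: 0% = zVAD with DMSO and 100% = DMSO alone without zVAD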
Active calls of the source: *; · = no result given.

SMILES | Hsp70 act | HSF-1 act | TNF death inh | L929 necroptosis
C/C(N)=C(/C#N)C(=O)CSc1nnc(-c2ccc(OC(F)F)cc2)o1 | 0.7 | 78.0* | 0.9 | 1.6
Cc1ccc(C2=Nc3ccccc3NC(C)(c3ccc(C)o3)C2)o1 (centres undefined) | 0.6 | 53.0* | -1.0 | -0.1
COc1ccc(CN(C)Cc2c(O)ccc3ccccc23)cc1 | · | 218.6* | · | ·
CCOC(=O)CC(NC(=O)c1ccc(C)cc1)c1ccc(OC)cc1 (centres undefined) | -0.1 | 5.1 | 7.1 | 1.4
COc1cccc(NC(=O)CSc2nnc3ccc(-c4ccncc4)nn23)c1 | · | 57.5* | · | ·
O=C(CCNc1ccc(Br)cc1)c1cccc([N+](=O)[O-])c1 | 0.0 | 65.6* | -4.9 | -1.2
COCCNC(=O)Cn1cnc2c1c(=O)n(C)c(=O)n2C | -0.3 | 56.4* | 1.3 | 0.5
Oc1c(Cl)cc(Cl)cc1/C=N/NC(=S)NC1CC2C=CC1C2 (centres undefined) | · | 52.5* | -3.7 | 0.1
O=C(CSc1nnc2c(Cl)cc(C(F)(F)F)cn12)N(Cc1ccccc1)Cc1ccccc1 | 0.2 | 104.7* | 0.0 | ·
O=C(CSc1nc2ccccc2[nH]1)c1c[nH]c2ccccc12 | -0.2 | -8.2 | 2.1 | 0.3
Cc1cc(F)ccc1NCc1cc2c(cc1[N+](=O)[O-])OCO2 | 0.0 | 52.5* | -6.5 | -0.1
NC(=O)c1ccccc1N/C=C/C(=O)c1ccc(Cl)cc1Cl | -0.3 | 66.4* | -6.2 | -0.4
O=C1/C(=C/c2cccnc2)CC/C1=C\c1cccnc1 | 0.0 | -7.3 | -1.6 | -0.1
Cn1c(-c2ccc(F)cc2)cnc1NCc1cc2c(cc1[N+](=O)[O-])OCO2 | -0.1 | -1.2 | 2.4 | 0.6
COc1ccccc1C(=O)Nc1ccc2ccccc2c1 | · | 65.6* | · | ·
C/C(=N\OCc1ccccc1C#N)c1cc2ccccc2o1 | -0.3 | 6.2 | 0.5 | 0.1
O=C(OCCOc1ccccc1)c1n[nH]c2ccccc12 | · | 66.9* | 0.7 | 0.7
CC[N+](CC)(CC)CCCCOc1ccc2c(c1)C(=O)c1cc(OCCCC[N+](CC)(CC)CC)ccc1-2 | · | 24.6 | 0.5 | 0.9
Cc1ccc(COn2c(-c3ccc(Cl)cc3)nc3ccc([N+](=O)[O-])cc32)cc1 | 0.3 | -4.5 | -3.4 | 0.3
COc1cc(N=Nc2ccc3ccccc3c2)ccc1O | · | 55.3* | · | ·
S=C(Nc1ccccc1)Nc1ccc(Cl)cn1 | 0.2 | 78.0* | -0.3 | -0.9
CCCOc1ccc(/C=N/Nc2ccccn2)cc1OC | 0.6 | 13.0 | 10.2 | 60.5
CCCCNc1nc(Nc2ccc(C)c(Cl)c2)c2cnn(C)c2n1 | · | 65.0* | · | ·
N#Cc1ccccc1NC(=O)c1ccc2c(Cl)c3c(nc2c1)CCCC3 | -0.1 | 113.0* | -2.2 | 7.7
COc1cccc(C=O)c1OCCCOc1cccc2cccnc12 | · | 53.4* | · | ·
SMILES | Hsp70 act | HSF-1 act | TNF death inh | L929 necroptosis
Cc1ccc(/C=N/N2CCN(Cc3ccccc3)CC2)o1 | 0.0 | 3.8 | 0.9 | -0.7
CC(C)(C)OC(=O)N/N=C\C=C\c1ccc2c(c1)OCO2 | -0.4 | 55.7* | 2.2 | 0.2
Cc1ccc(OCc2ccc(-c3ccccc3)cc2)c([N+](=O)[O-])n1 | · | 23.2 | · | ·
COc1ccccc1/C=C/C=N/NC(=O)c1cccs1 | · | 61.5* | -0.4 | 0.1
Cc1cc(C)c(S(=O)(=O)ON2C(=O)c3ccccc3C2=O)cc1C | 0.0 | 62.3* | -1.1 | -0.1
CCC(=O)Nc1cccc(NC(=S)NC(=O)c2ccccc2Cl)c1 | -0.2 | 6.1 | -6.6 | -0.3
O=C1c2ccccc2NC(c2ccccc2O)N1c1ccc(F)cc1 (centres undefined) | · | 37.0 | · | ·
COC(=O)c1[nH]c2ccccc2c1NC(=O)/C=C/c1ccc2c(c1)OCO2 | -0.2 | 78.2* | 2.9 | 0.4
CC(=O)Nc1ccc2ccccc2c1 | -0.3 | 17.9 | 0.9 | 0.6
O=S(=O)(c1ccc(NCc2ccccc2)cc1)N1CCOCC1 | · | -19.8 | · | ·
Cn1cc(C(C[N+](=O)[O-])c2ccccc2)c2ccccc21 (centres undefined) | · | 8.9 | · | ·
Cc1ccc(S(=O)(=O)NCC2CCC(C(=O)NC3CCCCC3)CC2)cc1 (centres undefined) | · | 4.3 | · | ·
CC1CCN(c2ccc(NC(=O)c3ccc(Br)o3)cc2)CC1 | · | 53.2* | · | ·
CCCCNC(=O)c1cn(-c2ccc(OCC)cc2)c(=O)c2cc(OC)c(OC)cc12 | -0.1 | -0.7 | -4.5 | 0.1
Cc1ccc(O)c(C(=O)c2cnc3c(c2)CN(C)C(=O)N3)c1 | -0.1 | 73.5* | -9.8 | 1.1
Cc1ccsc1/C=N/NC(=O)Nc1ccccc1 | 0.1 | 57.5* | 0.6 | 17.0
CC1(C)CC[C@]2(CO)[C@@H](O)C[C@]3(C)C(=CCC4[C@@]5(C)CC[C@H](O)C(C)(C)C5CC[C@]43C)[C@@H]2C1 (some centres undefined) | · | 3.6 | · | ·
O=C(Nc1cccc2cccnc12)c1ccc(Br)o1 | -0.2 | -1.6 | -5.2 | 76.4*
Nc1ccc(-c2nc3cc([N+](=O)[O-])ccc3o2)cc1 | · | 58.2* | -4.2 | 3.7
NC(=Nc1nc(-c2ccccn2)cc2ccccc12)c1ccccn1 | · | 57.5* | · | ·
NNC(=O)COc1cccc(C(F)(F)F)c1 | 0.0 | -7.9 | 2.3 | 1.3
CCC(=O)Nc1ccc(NC(=O)c2ccco2)c(OC)c1 | 0.2 | 11.5 | -1.3 | 0.6
C(=C\c1ccco1)/C1=NN(c2ccccc2)C(c2ccco2)C1 (centres undefined) | -0.2 | 77.9* | 0.2 | 2.2
O=C1CC(N2C(=O)/C(=C/C=C/c3ccccc3)SC2=S)C(=O)N1c1ccccc1 (centres undefined) | -0.3 | 83.2* | 1.9 | 0.5
CCCn1c(SC(C)C(=O)N2CCOCC2)nc2ccc(Br)cc2c1=O (centres undefined) | · | 13.4 | · | ·
SMILES | Hsp70 act | HSF-1 act | TNF death inh | L929 necroptosis
CCN(CC)CCCn1c2c(c(SCC(=O)Nc3ccccc3Cl)nc1=O)CCC2 | · | 6.2 | · | ·
O=C(NCc1ccc(N2CCCC2=O)cc1)Nc1ccccc1 | -0.4 | 54.2* | 0.9 | 0.7
COCCOC(=O)c1c(NC(=O)CSc2cccc[n+]2[O-])sc(C(N)=O)c1C | -0.4 | 72.0* | -1.6 | 16.4
CNCc1c(OCc2ccc(F)cc2)ccc2ccccc12 | -0.2 | -9.5 | 5.1 | -0.1
CCOC(=O)c1cnc2c(C)c(C)ccc2c1Nc1ccc(S(=O)(=O)Nc2ncccn2)cc1 | -0.5 | -17.3 | 0.1 | 1.6
CCN(CC(=O)Nc1cccc(OC)c1)CC(=O)Nc1ccc(Br)c(C)c1 | · | 55.0* | · | ·
O=C(COC(=O)/C=C/c1ccc(Br)o1)NCCCN1CCCC1=O | 0.1 | 65.1* | 1.7 | -1.7
CC1=NNC(=O)/C1=C\c1cn(-c2ccccc2)nc1-c1cccs1 | -0.1 | 38.6 | -25.9 | ·
COC(=O)CSc1nc2ccc(C)cc2cc1C#N | -0.1 | 79.5* | 0.8 | 3.7
CC(=O)c1cccc(OCc2cc(C(=O)NCCC3=CCCCC3)no2)c1 | · | 11.1 | · | ·
CC(=O)Nc1cccc(NC(=O)C(=O)NCC(c2ccco2)N2CCc3ccccc3C2)c1 (centres undefined) | · | 0.9 | · | ·
Cc1nn(-c2ccccc2)c(Cl)c1C1C(C#N)=C(N)Oc2c1c(C)nn2-c1ccccc1 (centres undefined) | -0.2 | -0.7 | -1.2 | -0.1
COc1cc(/C=C(\C#N)c2ccccn2)cc(OC)c1O | · | -12.5 | -10.2 | 1.3
COc1cc(C2C(C#N)=C(N)OC3=C2C(=O)CC(C)(C)C3)cc2c1OCO2 (centres undefined) | · | -0.4 | · | ·
O=C(COc1ccccc1)NC(=S)Nc1cccc2cc(O)ccc12 | · | 85.0* | · | ·
CC(=O)c1cccc(N(CC(=O)NC2CCCC2)C(=O)c2csnn2)c1 | · | -10.6 | · | ·
Cc1ccc(S(=O)(=O)Nc2cccc(C(=O)NCCCn3ccnc3)c2)cc1F | · | 5.0 | · | ·
COc1ccc(C/C(=N\O)c2ccc(OC)cc2)cc1 | -0.3 | 52.9* | 0.7 | 0.1
CN1CCN(c2ccc(NC(=O)c3ccc(Br)o3)cc2)CC1 | · | 19.2 | · | ·
Cc1ccc(S(=O)(=O)NC(C)C(=O)Nc2ccc3c(c2)OCO3)cc1 (centres undefined) | · | -10.7 | · | ·
